Test results reported in article PMC5540273 (PLoS ONE, 2017).

Each compound was assayed on T1, BRK. Conditions: concentration: 1 μM, replicates: in singlicate; n = 1.
T1 construct: gene PTK6
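Also: KINOMEscan kinase panel screen.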

Row | Compound | %Inh [%]
1 | Cc1ccc(NC(=O)c2cccc(C#N)c2)cc1-c1ccc(C(=O)Nc2ccncc2)cc1 [GSK1398463] | 14
2 | CS(=O)(=O)CCNCc1ccc(-c2ccc3ncnc(Nc4ccc(OCc5ccccc5)c(Cl)c4)c3c2)o1.Cl [GW574783] | 0
3 | Fc1ccc(-c2ncn(CCCNCc3ccccc3)c2-c2ccncc2)cc1 | 3
4 | CCc1nc(-c2cccc(C)c2)c(-c2ccnc(NC(=O)c3ccccc3)c2)s1 | 0
5 | c1ccc(-c2ccc3c(-c4ccnc(Nc5ccc6c(c5)OCCO6)n4)cnn3n2)cc1 [GW818941] | 9
6 | CSc1ccc(NC2=C(c3ccccc3Cl)C(=O)NC2=O)cc1 [SB-342411] | 14
7 | FC(F)(F)c1ccc(-c2cc(-c3c[nH]nc3-c3ccccn3)ccn2)cc1 [GW599550] | 8
8 | COc1ccc(NC(=O)Nc2ccc(C)c(-c3ccc(C(=O)Nc4ccncc4)cc3)c2)cc1 [GSK1398475] | 32
9 | Fc1ccc(Nc2nccc(-c3c(-c4ccc(Cl)cc4)nn4ncccc34)n2)cc1F [GW829058] | 6
10 | Cn1cc(-c2ccc3c(c2)CCN3C(=O)Cc2cccc(C(F)(F)F)c2)c2c(N)ncnc21 [GSK2606414] | 3
11 | O=C(CCO)NCCn1ccc2ncnc(Nc3ccc(Oc4cccc(C(F)(F)F)c4)c(Cl)c3)c21 | 13
12 | CNc1nccc(-c2c(-c3ccc(F)cc3)ncn2CCCN2CCOCC2)n1 [SB-222516] | 0
13 | COC(=O)c1cccc(NC(=O)NCCNc2ccnc(Nc3ccc(F)cc3)n2)c1 [GSK1379883] | 24
14 | CN1CCC(n2cnc(-c3ccc(F)cc3)c2-c2ccnc(NC3CCNCC3)n2)CC1 [SB-229482] | 0
15 | COc1ccc(NC(=O)c2ccc(-c3cc(-c4nnc(C)o4)ccc3C)cc2)cc1 [GW595885] | 11
16 | Cl.c1ccc(Cn2ccc3cc(Nc4ncnc5ccccc45)ccc32)cc1 [GW275568] | 0
17 | Nc1nccc2scc(-c3ccc4c(c3)CCN4C(=O)Cc3cc(F)ccc3F)c12 [GSK2587663] | 32
18 | C[C@@H]1CCN(C(=O)CO)C[C@@H]1N(C)c1ncnc2[nH]ccc12 | 0

Row | Compound | %Inh [%]
19 | FC(F)(F)c1cc(Nc2nccc(-c3c(-c4ccc(Cl)cc4)nn4ncccc34)n2)ccc1Cl [GW829351] | 0
20 | O=C(Nc1ccccc1)Nc1ccc(Oc2ccc3nccn3n2)cc1 | 0
21 | Clc1ccc(-c2cc(-c3c[nH]nc3-c3ccccn3)ccn2)cc1 [GW681251] | 0
22 | CCCc1ccc(S(=O)(=O)NC2CCN(c3ccnc(Nc4ccc(OC)cc4)n3)C2)cc1 (centres unmarked) [GSK1379737] | 6
23 | O=C(Nc1n[nH]c2nc(-c3ccco3)c(Br)cc12)c1ccc(CN2CCCC2)cc1.O=C(O)[C@H](O)[C@@H](O)C(=O)O [SB-742352] | 0
24 | CCC(CC)(CC)n1cnc2c(N)ncnc21 [SKF-97620] | 0
25 | Clc1cc(Nc2ncnc3cc[nH]c23)ccc1OCc1ccccn1 | 4
26 | CCn1c(-c2ccncc2)nc2cnccc21 [SB-735216] | 3
27 | Cl.Cl.c1ccc(-c2cc3ccncc3cc2OC2CCNCC2)cc1 [GSK1122999] | 8
28 | O=c1cc(N2CCOCC2)nc2n(Cc3cccc(Cl)c3)ccn12 [GSK2296823] | 7
29 | COc1ccc(Nc2nccc(N3CCC(NC(=O)c4cccc(NC(C)=O)c4)C3)n2)cc1 (centres unmarked) [GSK1379732] | 0
30 | Cc1ccc(O)cc1Nc1cc(C(F)(F)F)nc2ccc(-c3ccncc3)cc12 [GW630823] | 11
31 | O=C(NCCCN1CCCC1=O)c1cnc(NCc2cc(Cl)ccc2Cl)nc1NC1CCNCC1 | 0
32 | COc1cc2ncnc(Nc3ccc(OCc4ccccc4Br)c(Cl)c3)c2cc1OC.Cl [GI261590] | 66
33 | Cc1cccc(-c2nc(Nc3ccc4[nH]nnc4c3)c3ccccc3n2)n1 [GW867587] | 0
34 | CC(=O)Nc1n[nH]c2ncc(-c3ccccc3)cc12 [SB-548492] | 0
35 | COC(=O)c1c(-c2ccccc2)c2cc(Cl)ccc2c(=O)n1Cc1ccc(S(C)(=O)=O)cc1 | 7
